Data on 40 compounds can be found in PubChem BioAssay (NCI).

Molecules are shown by their SMILES. “And” between values parts separate entries of the source, which are not always exact repeats. Identical values can stand only once. About 83,000 compounds went through this panel and 20% of them were active in at least one assay; those are over-represented in the sample as a whole.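 Activity criterion: percent growth below 10, measured after cells in 96-well plates were exposed to a single compound concentration for 48 hours.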 The source made the active and inactive calls.

The subject of the assay is SK-MEL-5 melanoma. Description: NCI-60 one-dose screen, 48 h (100 = growth as untreated, 0 = no growth, -100 = all killed). The following applies: 10 µM unless noted. The procedure:
Growth inhibition of the SK-MEL-5 human tumor cell line is measured as a screen for anti-cancer activity. Cells are grown in 96 well plates and exposed to the test compound for 48 hours. Compounds are tested at a single concentration, which is 10^-5 M for most compounds. The reported endpoint is percent growth (GI% or GIPRCNT), where numbers from 0 - 100% represent growth inhibition, and numbers from -100% - 0 represent cell death. For example, a value of 40 represents 60% growth inhibition. A value of 0 means no net growth occurred over the course of the experiment. A value of -40 indicates 40% of cells at the beginning of the experiment died by the end of the experiment. A value of -100 means all cells are dead at the end of the experiment.
NCI-60 Human Tumor Cell Lines Screen was performed using the standard one-dose NCI protocol, which is described in more detail at https://dtp.cancer.gov/discovery_development/nci-60/default.htm.
Compounds with GIPRCNT values below 10 were considered active. Activity score was based on GIPRCNT using the following formula: […]
Score is 0 for GIPRCNT values of 100 or above, 50 for GIPRCNT values of 0, and 100 for GIPRCNT values of -100.
For the compound `CC(C)Nc1ccc(Nc2ccc(NC(C)C)cc2)cc1`, the growth is 33.2% (inactive). With `O=C(Nc1cccc(C(F)(F)F)c1)Oc1ccc(Cl)c2cccnc12`, the growth was 34% (inactive). On to `S=c1[nH]c2cc(Cl)ccc2s1`, for which the growth is 95.7% (inactive).

On to `CN1CSC(=S)N(Cc2ccccc2)C1`, for which the growth is 96.8% (inactive). On to `COc1ccc(C(Cn2ccnc2)Sc2ccc(Cl)c(Cl)c2)cc1` (stereo not given), for which the growth was 66.5% (inactive). For `CCN(CC)CCNC(Cc1ccccc1)c1ccc(OCc2ccccc2)cc1` (stereo not given), the growth is 72.8% (inactive). As to `Cn1c(-c2ccccc2)c(/C=C/C2=[N+](C)c3ccccc3C2(C)C)c2ccccc21`, the growth is -98.4% (active).

`COc1cc([C@@H]2c3cc4c(cc3[C@H](OC3OC5COC(c6ccccc6)OC5C(O)C3O)[C@H]3COC(=O)[C@H]23)OCO4)cc(OC)c1OC` (stereo not given in full): the growth is -33.3% (active).

Take `CN(C)CC(C)(CN(C)C)C(=O)/C=C/c1c(Cl)cccc1Cl`: the growth was 56.3% (inactive). For the compound `Cc1nc([N+](=O)[O-])c(Sc2nncc(-c3ccccc3)n2)n1C`, the growth was 96% (inactive). Then `Nc1cccc2cccc([N+](=O)[O-])c12`, with 111% (inactive); and `OCCOSCCO`, with 101% (inactive); and `CCCC[n+]1c(/C=C\c2c(OC)cc(OC)cc2OC)ccc2ccccc21`, with -97.2% (active). With `S=C(SSC(=S)N1CCOCC1)N1CCOCC1`, the growth is 73.2% (inactive). For `O=C1C=CC(=O)c2c(O)c(CO)c(CO)c(O)c21`, the growth is 73.8% (inactive). With `Cc1cc(C)c([I+]c2c(C)cc(C)cc2C)c(C)c1`, the growth was -96.8% (active). Turning to `Cc1ccc(N2C(=O)C=CC2=O)cc1`, the growth was 91.2% (inactive).

Regarding `Nc1nc2ncc(CNc3ccc(C(=O)NC(CCC(=O)NC(CCC(=O)NC(CCC(=O)NC(CCC(=O)NC(CCC(=O)O)C(=O)O)C(=O)O)C(=O)O)C(=O)O)C(=O)O)cc3)nc2c(=O)[nH]1` (stereo not given), the growth was 94.7% (inactive). For the compound `CCN(CC)CC(O)c1cc(-c2ccc(Cl)cc2)nc2cc(Cl)ccc12` (stereo not given), the growth was -95.6% (active). Take `OC(c1cc(-c2ccc(C(F)(F)F)cc2)nc(C(F)(F)F)c1)C1CCCCN1` (stereo not given): the growth is -91.6% (active) and -98.8% (active) and 6.65% (active).

In the case of `CCCCCCC1N=C(N)N=C(N)N1c1cccc(Cl)c1` (stereo not given), the growth is 28.3% (inactive). As to `CCCCCCCCCCCCCCCCSC(=NCC)NCC`, the growth was -38% (active). Take `O=[N+]([O-])/C(=C/c1ccccc1)c1ccccc1`: the growth was 103% (inactive).

With `C[C@@]1(CO)[C@H](O)CC[C@@]2(C)[C@H]1CC[C@H]1C[C@@H]3C[C@@]12CC[C@@]3(O)COC(=O)CN`, the growth was -43.8% (active). In the case of `O=C(c1ccccc1)C(Br)[N+](=O)[O-]` (stereo not given), the growth is 102% (inactive). On to `Cc1nn(CCO)c(C)c1N=[N+]([O-])c1c(C)nn(CCO)c1C`, for which the growth is 71.5% (inactive). For the compound `CCOc1ccc(C(C[N+](=O)[O-])Sc2ccccc2N)cc1` (stereo not given), the growth is 40.9% (inactive). `CN(C)c1ccc(C(C#N)(c2ccccc2)c2ccc(N(C)C)cc2)cc1`: the growth was 81.6% (inactive). As to `CN=C(N)N/N=C(\C)c1ccc2c(c1)Cc1ccccc1-2`, the growth is -100% (active). Consider `COC(=O)c1cc([N+](=O)[O-])cc([N+](=O)[O-])c1Cl`, for which the growth is 107% (inactive). With `Cc1cc(N/N=C/c2ccccn2)nc2ccccc12`, the growth is -43.7% (active). With `Cc1cc(C)c(C#N)c(Sc2nc(C)c([N+](=O)[O-])c(C)c2C#N)n1`, the growth is 86.5% (inactive). With `NNc1cccc([N+](=O)[O-])c1`, the growth is 109% (inactive).

Consider `CC(C)(C)c1ccc(O)c(Br)c1`, for which the growth was 96.4% (inactive). Consider `CCCCCCCCCCCC[S+](C)CC(=O)[O-]` (stereo not given), for which the growth was -62.3% (active). On to `Oc1ccc(Nc2ccc3ccccc3c2)cc1`, for which the growth is 44.7% (inactive). `COc1cc(NCc2ccc3nc(N)nc(N)c3c2C)cc(OC)c1OC` (tested in a mixture with another compound): the growth was 21.1% (inactive).

With `CCOC(=O)c1c(C)[nH]c2ccc(O)cc12`, the growth was 101% (inactive). Take `CCSc1nc2ccccc2o1`: the growth is 108% (inactive).

Take `CCNc1nnnn1CC`: the growth is 101% (inactive).
